Data reported in paper PMC4336329 (PLoS ONE, 2015).
Hit rate of the full screen: of about 310,000 compounds, about 14,000 (4.5%) showed an effect of 50% or more. Effects have a minus sign here. The list comes from a sample in which strong results are over-represented; it also holds similar structures and randomly drawn compounds.

Target: human ether-à-go-go-related gene (hERG) potassium channel (human, UniProt Q12809)
Assay: primary screen, population patch clamp on CHO cells stably expressing hERG; higher = less effect of the substance
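Further: peak tail current of the secondary pulse compared with the same well before compound.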

Chain of human ether-à-go-go-related gene (hERG) potassium channel (Q12809 whole entry, looked up): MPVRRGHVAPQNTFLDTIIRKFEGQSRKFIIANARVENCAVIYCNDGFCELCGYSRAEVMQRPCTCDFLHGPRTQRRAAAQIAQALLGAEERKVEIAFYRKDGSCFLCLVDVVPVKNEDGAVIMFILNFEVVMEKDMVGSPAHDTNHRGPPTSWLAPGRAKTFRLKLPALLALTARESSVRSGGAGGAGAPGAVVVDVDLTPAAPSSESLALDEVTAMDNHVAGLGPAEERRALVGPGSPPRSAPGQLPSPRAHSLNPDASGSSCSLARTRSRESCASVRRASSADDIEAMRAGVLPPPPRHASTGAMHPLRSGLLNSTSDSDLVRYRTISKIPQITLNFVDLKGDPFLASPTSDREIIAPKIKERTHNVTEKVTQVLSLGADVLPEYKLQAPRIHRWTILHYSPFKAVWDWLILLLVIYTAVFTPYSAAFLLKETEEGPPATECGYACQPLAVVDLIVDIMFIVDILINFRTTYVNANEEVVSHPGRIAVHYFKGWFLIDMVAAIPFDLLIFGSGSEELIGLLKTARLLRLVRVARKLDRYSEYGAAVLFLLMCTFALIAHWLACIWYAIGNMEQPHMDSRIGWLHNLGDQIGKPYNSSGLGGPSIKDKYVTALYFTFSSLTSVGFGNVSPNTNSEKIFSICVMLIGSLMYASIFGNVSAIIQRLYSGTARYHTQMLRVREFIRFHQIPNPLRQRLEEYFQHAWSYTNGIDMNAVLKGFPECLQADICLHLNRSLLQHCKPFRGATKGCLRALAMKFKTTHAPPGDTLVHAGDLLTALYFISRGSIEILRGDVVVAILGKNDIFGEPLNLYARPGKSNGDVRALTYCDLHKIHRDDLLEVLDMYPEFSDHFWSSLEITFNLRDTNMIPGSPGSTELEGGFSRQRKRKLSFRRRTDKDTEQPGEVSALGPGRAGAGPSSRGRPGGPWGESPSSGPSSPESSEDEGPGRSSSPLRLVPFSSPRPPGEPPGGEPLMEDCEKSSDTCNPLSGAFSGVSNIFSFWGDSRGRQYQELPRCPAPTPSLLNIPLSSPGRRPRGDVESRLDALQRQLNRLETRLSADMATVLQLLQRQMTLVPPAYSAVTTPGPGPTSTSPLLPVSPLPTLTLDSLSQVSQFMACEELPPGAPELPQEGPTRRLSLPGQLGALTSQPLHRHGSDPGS

SMILES | hERG current change (%, negative = inhibition) at 10uM
COCCN(C(=O)CCCC(=O)Nc1ccccn1)C(C(=O)NC1CCCC1)c1ccc(C)cc1 (stereo not shown) | -5.66%
COc1ccc(-c2cc3nc(-c4ccccc4)cc(N4CCC(O)CC4)n3n2)cc1 | -7.45%
N/C(Cc1ccc([N+](=O)[O-])cc1)=N\OC(=O)c1ccccc1Br | -57.7%
CCOC(=O)C1CCN(C(=O)CSc2ccc(Cl)cc2)CC1 | -32.5%
COCC(C)OC(=O)/C(C#N)=C\c1coc2ccc(C)cc2c1=O (stereo not shown) | -20.9%
CCOC(=O)c1ccc(/[N+]([O-])=C/c2ccccc2)cc1 | 0.217%
Cc1ccc(OCc2ccccc2Br)c([N+](=O)[O-])n1 | 16.7%
C/C(=C\C(=O)c1ccccc1)NCc1ccc(F)cc1 | -22.7%
CC(Sc1nc(-c2ccccc2)cc(C(F)(F)F)n1)C(=O)N1CCCCC1 (stereo not shown) | -17.9%
Cn1c(SCC(=O)O)nc2sc3c(c2c1=O)CCC3 | 30.3%
O=C(O)CC1Sc2nc3ccccc3n2C1=O (stereo not shown) | 8.05%
COc1ccc(N(CC(=O)NCc2cccnc2)S(=O)(=O)c2ccccc2)c(OC)c1 | -8.52%
COc1ccc2nc(C)cc(N/N=C/c3cccc(OC)c3O)c2c1 | -13%
CCCc1cc(N2CCCC(C(=O)Nc3ccc(OC)cc3OC)C2)n2ncnc2n1 (stereo not shown) | -51.4%
COc1ccc(CCC(=O)Nc2ccc3c(c2)OCO3)cc1 | 2.6%
COc1ccc(CCn2c(C)cc(C(=O)CSc3nnnn3C)c2C)cc1 | 0.08%
COc1ccc(N2CCN(CCC(N)=O)CC2)cc1 | 3.39%
Cc1cc(OC2CCCCC2)nc(NCc2ccccc2)n1 | 1.82%
O=C(CN1C(=O)NC2(CCCC2)C1=O)N1CCN(S(=O)(=O)c2ccccc2F)CC1 | 22.3%
CCOc1ccccc1NC(=O)C(Sc1ccccc1)c1ccccc1 (stereo not shown) | 9.32%
CCOC(=O)N1CCC(NS(=O)(=O)c2ccc(C#N)cc2)CC1 | -2.64%
O=C(COC(=O)Cc1ccsc1)NCc1ccccc1 | 19.6%
O=[N+]([O-])c1ccc(-c2cn(-c3ccccc3F)c(=S)[nH]2)cc1 | -3.28%

SMILES | hERG current change (%, negative = inhibition) at 10uM
CCN1CCCC1CNC(=O)c1csc2c1CCCC2 (stereo not shown) | -38.9%
COc1cccc2c1Oc1ncccc1N(C(=O)CCC(=O)NCc1cccc(C)c1)C2 | -23.5%
CCOc1ccc(NC(=S)NC(=O)/C=C/c2ccc(OC)cc2)c([N+](=O)[O-])c1 | 7.26%
Cc1cccc(C)c1NC(=O)c1cc2c(=O)c3ccccc3oc2nc1C(F)(F)F | -3.38%
COC(=O)C1C(=O)CC(C)(O)C(C(=O)OC)C1/C=C/c1ccccc1 (stereo not shown) | -15.6%
O=C(CSc1nc(O)cc(=O)[nH]1)N1c2ccccc2Sc2ccccc21 | 8.9%
COC(=O)c1nn(-c2ccc(OC)cc2)c(=O)cc1O | 16.9%
O=C(Nc1ccc(Oc2cccnc2)nc1)c1ccc(C(F)(F)F)cc1 | -30%
CC(C)Cn1c(SCC(=O)c2ccc(Cl)s2)nnc1-c1ccco1 | -76.7%
CNC(=S)N/N=C/c1cccc(OCc2ccccc2F)c1 | 18.3%
COc1ccc(Cl)cc1S(=O)(=O)N1CCCC(C(=O)N2CCOCC2)C1 (stereo not shown) | -69.4%
CC(C)Oc1ccc(C(=O)N2CCN(C(=O)c3ccco3)CC2)cc1 | -29.6%
O=C(Nc1ccccc1Cl)N1CCN(c2ccc3nncn3n2)CC1 | -23.2%
CCCCN(CC)S(=O)(=O)c1ccc2c(c1)CCCN2C(C)=O | -43.3%
CC(C)NC(=O)/C(=C/c1ccco1)c1ccccc1 | -2.25%
O=C(COc1ccc(Cl)cc1)NCCS(=O)(=O)N1CCN(c2ccccc2F)CC1 | 5.38%
CCn1c(SCc2ccc(C#N)cc2)nnc1-c1ccc(S(=O)(=O)N2CCCCC2)cc1 | -70.7%
FC(F)(F)c1cc(-c2ccc(Cl)cc2)nc2ncnn12 | -16.2%
CC1SC2(CN3CCC2CC3)NC1=O (stereo not shown) | 18%
CCCCc1cc(=O)oc2cc(C)cc(OCC(=O)NCc3ccncc3)c12 | -84.1%
COc1ccc(C2=Nn3c(nnc3-c3cc(C)[nH]n3)SC2)cc1 | -64%
COC(=O)/C=C1\SC(=NC(=O)c2cccc(Cl)c2)NC1=O | -79.5%
CCc1ccccc1OCC(=O)OCC(=O)Nc1cc(C)on1 | -2.74%

SMILES | hERG current change (%, negative = inhibition) at 10uM
Nc1ccc2nc3c(c(Cl)c2c1)CCCC3 | -22.7%
O=C(CSc1cn(CCNC(=O)c2ccccc2)c2ccccc12)NCC1CCCO1 (stereo not shown) | -10.9%
CN(NC(=O)c1ccccc1Cl)c1ncc(C(F)(F)F)cc1Cl | -1.95%
O=S(=O)(Nc1ccc(OC(F)F)cc1)c1ccc(-c2ccon2)s1 | -15.3%
Cc1ccccc1N1CCN(Cc2c[nH]c3ccccc23)CC1 | -62.1%
N#CCCNC(=O)Cn1c(COc2ccc(Cl)cc2)nc2ccccc21 | -24.5%
O=C(CN1CCC(O)(c2ccc3c(c2)OCO3)CC1)NC1CCCCC1 | 3.07%
Cc1cc(C)n(CC(O)CN(c2ccccc2)S(=O)(=O)c2ccccc2)n1 (stereo not shown) | 7.17%
Oc1sc(C=Nc2ccccc2)c2ccccc12 | 7.99%
CCOc1ccc(NC(=O)c2ccc(NC(=O)c3ccc(CN4CCOCC4)cc3)cc2)cc1 | 9.33%
Cc1cc(Cl)ccc1NC(=O)CSc1nnc(Cc2cccs2)n1Cc1ccco1 | -45.3%
COc1ccc(C2/C(=C(/O)c3ccccc3)C(=O)C(=O)N2c2ncccn2)cc1OC (stereo not shown) | 7.54%
Fc1ccc(-c2nnc(Cc3nnc(-c4ccc(F)cc4)o3)o2)cc1 | 10.8%
CCC(c1nnnn1Cc1cccs1)N1CCN(C2CCCC2)CC1.Cl (stereo not shown) | -22.3%
O=C(OCC(=O)N1CCN(c2ccccc2)CC1)c1ccc(Cl)cc1[N+](=O)[O-] | -63.6%
CCOc1ccc2oc(C(=O)NC(C)(C)CC)c(C)c2c1 | -3%
COc1ccc(Nc2c3c(nc4ccccc24)CCC3)c(OC)c1 | -64.7%
Cc1ccc(/C=C/C(=O)c2ccccc(=O)c2O)cc1C | -24.6%
COc1ccc2c(c1)C=C(C(=O)NCc1ccc(Cl)cc1)CO2 | -67%
Cc1c(C(=O)OCC(=O)N(C)c2ccccc2)oc2ccccc12 | 3.17%
CCOc1ccc(NC(=O)CCSc2ccc(C)cc2)cc1 | 8.63%
COc1ccc(C2c3[nH]c4ccccc4c3CCN2Cc2cccn2-c2ncccn2)cc1C (stereo not shown) | -52%
CCCn1c(N)c(Sc2ccc([N+](=O)[O-])cc2)c(=O)n(CCC)c1=O | -83.8%

SMILES | hERG current change (%, negative = inhibition) at 10uM
N#Cc1ccsc1NC(=O)C1CCN(C(=O)c2ccc(F)cc2)CC1 | -45.7%
Cc1nn2c(-c3cccc(NC(=O)c4ccco4)c3)nnc2c2ccccc12 | -5.38%
CSCC[C@H](NC(=O)OCc1ccccc1)C(=O)O | -2.24%
CC(Oc1ccc(-c2ccccc2)c(F)c1)c1ccn(S(=O)(=O)c2ccc(Br)cc2)n1 (stereo not shown) | 7.43%
Cc1cccc(CSCCNC(=O)c2ccc(N(C)S(=O)(=O)c3ccccc3)cc2)c1 | -4.05%
CCCCOC(=O)C1=C(C)NC(=O)NC1c1ccccc1 (stereo not shown) | 6.12%
CCc1ccc(Nc2ccc(C(N)=O)cc2[N+](=O)[O-])cc1 | 8.56%
CCCCNC(=O)C1CCN(S(=O)(=O)N2CCOCC2)CC1 | 5.58%
Brc1ccccc1OCCCCCN1CCCC1 | -33.9%
O=C(COc1ccc(Cl)cc1)N1CCN(S(=O)(=O)c2ccc(Cl)cc2)CC1 | -11.9%
Cl.Cn1cccc1CNCCc1ccccc1 | -1.74%
COC(=O)c1cc(S(=O)(=O)NCC2CCN(CCc3ccc(OC)cc3)CC2)cn1C | -61.2%
COc1ccccc1CN1CC(C(=O)N2CCCCCCC2)CCC1=O (stereo not shown) | 3.22%
COc1cccc(NC(=O)CN2CCCCCC2)c1.Cl | 11.6%
Cc1ccc(-c2nc(N3CCN(C)CC3)c3ccccc3n2)cc1.Cl | -59.9%
COC(=O)C1(C)NC(c2ccco2)C2C(=O)N(c3ccc(C)cc3)C(=O)C21 (stereo not shown) | -22.5%
COc1ccccc1CCN1CCCC(CN(C)C(=O)c2ccoc2)C1 (stereo not shown) | -51.2%
COc1cc2c(cc1OC)C(C)N(CCN1C(=O)c3ccccc3C1=O)CC2 (stereo not shown) | 17.5%
COc1ccc(OC)c(NC(=O)C2CCN(c3cc(-c4ccccc4)nc4ncnn34)CC2)c1 | -10.8%
COc1ccc(Cl)cc1NC(=O)CN(C)C(=O)C1CC(=O)N(Cc2ccc(C)cc2)C1 (stereo not shown) | -50%
CSc1ccccc1NC(=O)CN1CCCCC1C (stereo not shown) | 0.324%
C#CCOCCOCCOCCNc1nc(N2CCN(C(=O)[C@H](CCCC[NH3+])n3cc(CCCC)nn3)CC2)nc(N2CCN(C(=O)[C@H](CCCC[NH3+])n3cc(CCC(=O)O)nn3)CC2)n1.[Cl-] | 17.4%
